HT1080-NT tox: qHTS for induction of synthetic lethality in tumor cells producing 2HG: qHTS for the HT-1080-NT fibrosarcoma cell line | 360,000 compounds, 1.6% hits | HT-1080-NT fibrosarcoma viability, CellTiter-Glo ATP luminescence, 48 h | AID 686970, 2013 | Potency, µM (top dose mostly 46.1 µM), inactives show at the top dose activity, negative = less viability, usual class: cytotoxic;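 further: NT is the 2HG producing partner of a matched IDH1 knockdown line; potency means the concentration at half of the fitted maximal effect; 0% = DMSO-treated cells and -100% = media-only wells without cells; nearly all actives have a fitted effect of over 55% in size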
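Viability by CellTiter-Glo luminescence after 48 h compound exposure at 37C of HT-1080-NT cells (750/well, RPMI, 5% FBS). % activity scaled between DMSO wells and medium-only wells, then curve-fitted and categorized by curve class.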
IL1B secr inh: qHTS for Inhibitors of Inflammasome Signaling: IL-1-beta AlphaLISA Primary Screen | THP-1 LPS/ATP IL-1B secretion, AlphaLISA, 16 h; stronger effect = lower value | 360,000 compounds, 4.7% hits | activity change, % at 57.5 µM | AID 743279, 2014; in the data active means activity change below about -50%; inconclusive means mostly about -30% to -49%
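THP-1 cells pretreated 1 hr with compounds (up to 57.5 uM final), then stimulated with LPS (250 ng/mL final) plus ATP (1.25 mM final); secreted IL-1B measured by AlphaLISA after 16 hr, decreased signal indicating inhibition.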
KB-3-1 cytotox: qHTS assay for MDR1-selective chemotherapeutics: Primary screen using the parental adenocarcinoma cell KB-3-1 | KB-3-1 viability, CellTiter-Glo ATP luminescence, 72 h | Potency, µM (highest dose often 46.1 µM), usual class: cytotoxic | 400,000 compounds, 1.4% hits | AID 1347075, 2019; further: potency means the concentration at half of the fitted maximal effect; nearly all actives have a fitted effect of over 60% in size
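Multi-concentration cytotoxicity screen in KB-3-1 cells grown in DMEM lacking phenol red with 10% FBS. After 72 h at 37 °C with compound, ATP-dependent luminescence was recorded.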
HT1080 IDH1KD tx: qHTS for induction of synthetic lethality in tumor cells producing 2HG: qHTS for the HT-1080-IDH1KD cell line; HT-1080 IDH1 knockdown viability, ATP luminescence, 48 h; Potency, µM (highest dose often 46.1 µM), for inactives: top-dose activity, negative = toxicity, most hits filed as cytotoxic; 360,000 compounds, 2% hits; AID 686971, 2013;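 further: potency means the concentration at half of the fitted maximal effect; 0% = DMSO wells and -100% = cell-free medium wells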
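Cytotoxicity counter-line: IDH1KD HT-1080, 48 h, CellTiter-Glo. Curves classed by r2, magnitude and activity.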
KB-V1 cytotox: qHTS assay for MDR1-selective chemotherapeutics: Primary screen using the drug-selected MDR subline cells KB-V1; 400,000 compounds, 3.4% hits; Potency, µM (titrated, usually from 46.1 µM), hits mostly cytotoxic; KB-V1 MDR cells viability, CellTiter-Glo, 72 h; further: potency means the concentration at half of the fitted maximal effect; nearly all actives have a fitted effect of over 60% in size
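KB-V1 cells (P-gp-expressing MDR subline of KB-3-1) in phenol-red-free DMEM with 10% FBS were exposed to library compounds over a concentration series for 72 h at 37 degrees C. Viability read by CellTiter-Glo luminescence; concentration-effect curves fitted after normalization.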
The depositor's hits bear a star; i = inactive; ? = inconclusive; / = not tested or not shown. The list is not random: actives were taken first. Their share in the collection is about 8.8%. Unless noted, the call rests on the fitted dose curve; in most records, active means well fitted curve in the direction sought with a large enough effect; inconclusive means small, poorly fitted or top-dose-only effect, or another doubt; inactive means no such curve, though single readings can be large; an effect the other way counts as inactive or inconclusive. Unless noted, on the % scale 0 is the no-effect control and ±100 the full control effect.

SMILES | HT1080-NT tox | IL1B secr inh | KB-3-1 cytotox | HT1080 IDH1KD tx | KB-V1 cytotox
FC(F)(F)c1nc(N2CCCC2)ncc1-c1nnnn1-c1ccc(Cl)cc1 | -21% | -17 | ? | ? | 15µM*
COc1ccc(C(=O)/C=C/c2ccc(OC)c(CN3CCOCC3)c2)cc1 | -4% | -100* | ? | ? | 15µM*
N#CC1=C(N)Oc2n[nH]c(-c3cccs3)c2C1c1ccsc1 (stereo unspecified) | 2% | 19 | i | 5% | i
COc1ccc(Oc2nc(-c3ccccn3)nc3ccccc23)cc1 | ? | -93* | ? | ? | ?
Cc1cc(C)c(-n2c(SCc3nc4ccccc4s3)n[nH]c2=O)c(C)c1 | -28% | -95* | i | -21% | ?
O=C(Cc1ccccc1)NS(=O)(=O)c1ccccc1 | ? | 32 | i | 4% | i
Cc1cc(C)cc(NC(=O)C(Cc2ccccc2)NS(=O)(=O)c2ccc3c(c2)CCC(=O)N3)c1 (stereo unspecified) | / | / | i | / | i
O=C(CN1CCN(Cc2ccccc2)CC1)Nc1cccc(C(F)(F)F)c1 | -5% | -3 | i | ? | 16µM*
Cc1ccc(Cn2nnc3c(=O)n(CC(=O)N4CCN(c5ccccc5)CC4)cnc32)cc1 | 5% | ? | i | -26% | 5.2µM*
CCOC(=O)N1C/C(=C\c2ccccc2)C(=O)/C(=C/c2ccccc2)C1 | ? | ? | ? | ? | i
Cc1ccc(NC(=S)NNc2ccc([N+](=O)[O-])cc2S(=O)(=O)Nc2ccccc2C(=O)O)cc1C | -5% | -11 | i | -4% | i
CCCNC(=O)CCCN1C(=O)c2ccccc2Sc2ncccc21 | 13% | -8 | i | 14% | i
Cc1ccc(-n2sc3cc(F)ccc3c2=O)c(C)c1 | ? | -103* | ? | ? | ?
O=C(/C=C\NCC(=O)c1ccccc1)c1ccc2ccccc2c1 | 0% | -54* | i | 11% | i
Cc1ccn2c(Nc3ccc4c(c3)OCCO4)c(-c3ccc(C)o3)nc2c1 | / | / | i | / | i
CC(Oc1ccc(Br)cc1)C(=O)NCCCN1CCCC1=O (stereo unspecified) | -1% | 2 | i | 10% | i
CC1CCc2c(sc3nc(SCC(=O)NCc4ccco4)nc(N)c23)C1 (stereo unspecified) | ? | -1 | ? | ? | 13µM*
CCOC(=O)N/N=C/c1ccc(N(CC)CC)cc1O | ? | 8 | 21µM* | 9.2µM* | ?
COC(=O)c1cc(Br)cn1S(=O)(=O)c1ccccc1 | -7% | 16 | i | -8% | i
COc1ccccc1-c1csc(C(NC(C)=O)c2ccc(F)c(F)c2)n1 (stereo unspecified) | 10% | 8 | i | -4% | i
COc1cc(C)nc(-c2csc(C)n2)n1 | -12% | 1 | i | -2% | i
CCOc1ccc(/C=C/C(=O)c2cc(Br)ccc(=O)c2O)cc1 | ? | ? | ? | 23µM* | 10µM*
CN1CC=C2C(C#N)=C(N)C(C#N)(C#N)[C@H](c3cccs3)[C@H]2C1 | 1% | -9 | i | 11% | i
O=C(Nc1nc2ccccc2s1)c1ccc(N2CCCCC2)c([N+](=O)[O-])c1 | -20% | -11 | i | -9% | i
CCOc1ccc2nc(N3CCCC(C(=O)NCCCN4CCCCC4)C3)sc2c1 (stereo unspecified) | 18µM* | 0 | ? | ? | ?
COc1ccc([C@]2(C(C)C)ON(c3ccccc3C(F)(F)F)C2=O)cc1 | ? | -17 | i | ? | i
CCOC=C1C(=O)N(C(C)=O)c2cc(OC)c(OC)cc21 | -1% | -3 | i | 13% | ?
CN(C)S(=O)(=O)c1ccc(Cl)c(C(=O)Nc2cccc3ncccc23)c1 | 12% | 45 | i | 3% | i
